# In PubChem BioAssay:
# Inconclusive results are not listed. Activity calls are given as the source filed them.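 How the source made its calls, unless noted: active means thallium flux through the channel raised or lowered by more than 3 SD from vehicle-only wells, actives on both sides; inactive means the rest.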
# Assays:
# [1] = blockers of polyQ-driven CASP3 activation – cell-based (AID 1583); conditions: polyglutamine-induced caspase-3 activation, cell assay; stronger effect = higher value;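 tested at 10 µM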
# [2] = yeast 75Q aggregation reduction – 75Q-TubU reporter (AID 1593); conditions: Yeast 75Q polyglutamine aggregation reporter
# [3] = blockers of cytochrome c efflux from mitochondria – biochemical, purified mitochondria (AID 1603); conditions: stronger effect = lower value;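 further: mouse liver mitochondria challenged with calcium chloride; signal normalized to the plate average as 100%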
# [4] = polyglutamine aggregate formation blockers (AID 1604); conditions: polyglutamine-induced protein aggregation inhibition assay; stronger effect = higher value; tested at 2.5 µM
# [5] = glutamate transport activators, MN-1 cells, MN-1 cell line (AID 1612); conditions: MN-1 motor neuron cells, stronger effect = higher value;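 further: tested at 1 µM final; 0% = mean of DMSO vehicle wells on each plate; positive means more glutamate uptake than control and negative means less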
# [6] = 75Q-TubH aggregate inhibition, S. cerevisiae, yeast (AID 1616); conditions: S. cerevisiae 75Q-TubH polyglutamine aggregation suppression; stronger effect = higher value
# [7] = viability loss in pontine glioma line – cell-based, SU-DIPG-XXV, MIPE5.0, CellTiter-Glo, qHTS, dose response (AID 1347065; cut-off not given, nearly all actives have AC50 up to about 26 µM;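 further: cells exposed to compound for 48 hours before ATP readout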); conditions: CellTiter-Glo ATP luminescence
# [8] = molecular target: NAD(+) hydrolase SARM1 (Homo sapiens) (UniProt Q6SZW1); assay: blocking NAD cleavage by SARM1 SAM-TIR – cell lysate, NAD-Glo luminescence (AID 1508614;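 active means compound whose remaining NAD level is above about 45 nM, limit read from the data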); conditions: SAM-TIR HEK293T lysate NADase, at 1 µM, stronger effect = higher value
# Sequence of NAD(+) hydrolase SARM1 (Homo sapiens) (Q6SZW1 whole entry, looked up): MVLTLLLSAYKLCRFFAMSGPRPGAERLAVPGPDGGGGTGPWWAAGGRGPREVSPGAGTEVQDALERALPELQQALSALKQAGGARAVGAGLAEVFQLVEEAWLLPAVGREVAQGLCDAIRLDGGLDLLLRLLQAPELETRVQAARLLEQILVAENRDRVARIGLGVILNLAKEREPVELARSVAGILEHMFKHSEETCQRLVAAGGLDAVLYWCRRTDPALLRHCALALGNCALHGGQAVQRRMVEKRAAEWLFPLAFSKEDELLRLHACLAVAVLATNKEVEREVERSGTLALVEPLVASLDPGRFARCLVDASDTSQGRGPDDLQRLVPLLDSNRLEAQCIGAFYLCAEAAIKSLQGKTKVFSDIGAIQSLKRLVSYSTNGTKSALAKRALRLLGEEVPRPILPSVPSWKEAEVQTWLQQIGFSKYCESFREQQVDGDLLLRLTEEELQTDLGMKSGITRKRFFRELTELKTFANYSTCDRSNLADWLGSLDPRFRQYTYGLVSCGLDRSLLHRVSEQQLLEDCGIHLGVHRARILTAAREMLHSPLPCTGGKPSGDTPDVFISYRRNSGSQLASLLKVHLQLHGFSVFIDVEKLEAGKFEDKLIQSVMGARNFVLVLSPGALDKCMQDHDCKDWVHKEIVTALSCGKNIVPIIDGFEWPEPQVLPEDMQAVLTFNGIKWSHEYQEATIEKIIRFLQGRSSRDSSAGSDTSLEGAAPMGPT
# [9] = system: F380Y/beta4; assay: BK channel mutant inhibitors and activators – cell-based, U2OS BacMam, thallium flux, beta subunits, selectivity assay, profiling panel (AID 1259406); conditions: U2OS BacMam BK variants, at 30 µM;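 further: initial slope of Thallos dye fluorescence rise after thallium is added; log ratio against the mean of 0.3% DMSO vehicle wells on the same plate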
# [10] = system: R275C/beta4; assay: as above; conditions: U2OS BacMam BK variants, at 30 µM
# [11] = system: R275C/Slo1WT/beta2; assay: as above; conditions: U2OS BacMam BK variants, at 30 µM
# [12] = system: Neuropilin-2 / VEGF-C interaction (human); assay: small molecules blocking Neuropilin-2/VEGF-C interaction – biochemical, microplate binding format, z-score (AID 743281; call rule not given here); conditions: microplate NRP2/VEGF-C binding assay; stronger effect = lower value
# [13] = viability loss in pontine glioma line – cell-based, JHH-DIPG-1, MIPE4.0, CellTiter-Glo, qHTS, dose response (AID 1347062; cut-off not given, nearly all actives have AC50 up to about 27 µM); conditions: JHH-DIPG-1 viability, CellTiter-Glo ATP luminescence
# [14] = growth inhibition of DIPG cells – cell-based, MIPE4.0 library, CellTiter-Glo luminescence, qHTS (AID 1347066; cut-off not given, nearly all actives have AC50 up to about 30 µM;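 further: cells exposed to compound for 48 hours before readout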); conditions: SU-DIPG-VI viability, CellTiter-Glo ATP luminescence
# [15] = compounds altering HSF1 focus formation in cells – imaging, Selleck Cancer Library (AID 1347162; in the data active means plate-normalised HSF1 focus index below about 0.46); conditions: human cells, HSF1 nuclear foci imaging, at 10 µM; SSMD: measured here: HSF1 foci SSMD mean; cell count: measured here: cell number; plate-normalised HSF1 focus index: stronger effect = lower value
# [16] = compounds altering circadian rhythm period length – cell-based, LOPAC library, luminescence reporter (AID 2774; call rule not given here;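 further: values are relative to mean of DMSO wells on each plate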); conditions: circadian reporter cells, at 7 µM, actives lie on both sides
# [17] = system: Hepatitis C virus NS3 helicase; assay: blockers of NS3h binding to ssDNA – biochemical, fluorescence polarization, LOPAC1280 library, primary screen (AID 687035; in the data active means inhibition above about 37%); conditions: Purified HCV NS3 helicase, Cy5-dT15 ssDNA binding fluorescence polarization; stronger effect = higher value; concentration not given here
# [18] = compounds altering Cy5-DNA-NS3h complex signal – biochemical, LOPAC1280, artefact control for HCV NS3 helicase inhibitor project (AID 687037; call rule not given here); conditions: Cy5-DNA-NS3h complex fluorescence interference counterscreen
# [19] = blockers of cellular phospholipid synthesis – cell-based, LOPAC library, screen 4, primary screen (AID 1347384; call rule not given here); conditions: animal cells, phospholipid biosynthesis inhibition screen; at 10 µM
# [20] = compounds altering viability of human ES cells (AID 493140; call rule not given here;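 further: cells exposed to compounds for four days before counting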); conditions: human embryonic stem cell survival screen; stronger effect = higher value
compound,measurement,setting,value
Nc1ncnc2c1ncn2[C@@H]1O[C@H](CO)[C@@H](O)[C@@H]1O,inhibition,[1],13.4%
same,score,[2],1.04
same,cytochrome c release ratio,[3],1.16
same,inhibition of aggregation,[4],56.1%
same,glutamate uptake change,[5],13.7%
same,aggregation suppression score,[6],0.666
same,outcome,[7],inactive
same,remaining NAD,[8],10 nM (inactive)
same,log fold change Tl+ flux,[9],0.0319 (inactive)
same,log fold change Tl+ flux,[10],0.00861 (inactive)
same,log fold change Tl+ flux,[11],0.0175 (inactive)
CCc1ccc(CCOc2ccc(CC3SC(=O)NC3=O)cc2)nc1 (stereo not drawn),z-score,[12],0.637 (inactive)
same,outcome,[13],inactive
same,outcome,[7],inactive
same,outcome,[14],inactive
same,SSMD,[15],-1.24
same,cell count,[15],7530
same,plate-normalised HSF1 focus index,[15],0.926 (inactive)
same,remaining NAD,[8],10 nM (inactive)
same,log fold change Tl+ flux,[9],0.017 (inactive)
same,log fold change Tl+ flux,[10],-0.028 (inactive)
same,log fold change Tl+ flux,[11],-0.0116 (inactive)
Cc1cccc(C)c1NC(=O)C1CCCCN1C (stereo not drawn),z-score,[12],-0.136 (inactive)
same,remaining NAD,[8],10 nM (inactive)
same,log fold change Tl+ flux,[9],0.00629 (inactive)
same,log fold change Tl+ flux,[10],-0.0225 (inactive)
same,log fold change Tl+ flux,[11],-0.0173 (inactive)
CS(=O)(=O)c1ccc(C2=C(c3ccccc3)C(=O)OC2)cc1,z-score,[12],-0.0129 (inactive)
same,outcome,[13],inactive
same,outcome,[7],inactive
same,outcome,[14],inactive
same,remaining NAD,[8],10 nM (inactive)
same,log fold change Tl+ flux,[9],-0.000569 (inactive)
same,log fold change Tl+ flux,[10],0.00682 (inactive)
same,log fold change Tl+ flux,[11],0.00403 (inactive)
O=[N+]([O-])c1cccc2cn[nH]c12,period change,[16],-0.295 h (inactive)
same,inhibition,[17],-1% (inactive)
same,fluorescence ratio (interference),[18],1 (inactive)
same,z-score,[12],-0.0317 (inactive)
same,outcome,[19],inactive
same,log fold change Tl+ flux,[9],0.0331 (inactive)
same,log fold change Tl+ flux,[10],0.0112 (inactive)
same,log fold change Tl+ flux,[11],-0.00893 (inactive)
CC(C)NCC(O)COc1ccc(CC(N)=O)cc1 (stereo not drawn),inhibition,[1],16.6%
same,score,[2],1.42
same,cytochrome c release ratio,[3],0.86
same,inhibition of aggregation,[4],-11.1%
same,glutamate uptake change,[5],-9.65%
same,aggregation suppression score,[6],1.39
same,period change,[16],0.015 h (inactive)
same,survival,[20],4.33 (inactive)
same,inhibition,[17],-1% (inactive)
same,fluorescence ratio (interference),[18],0.9 (inactive)
same,outcome,[19],inactive
same,remaining NAD,[8],10 nM (inactive)
same,log fold change Tl+ flux,[9],0.0375 (inactive)
same,log fold change Tl+ flux,[10],0.0424 (inactive)
same,log fold change Tl+ flux,[11],0.0165 (inactive)
CC[C@H](C)C(=O)O[C@H]1CCC=C2C=C[C@H](C)[C@H](CC[C@@H]3C[C@@H](O)CC(=O)O3)[C@H]21,period change,[16],0.035 h (inactive)
same,inhibition,[17],-1% (inactive)
same,fluorescence ratio (interference),[18],0.9 (inactive)
same,z-score,[12],-1.1 (inactive)
same,outcome,[19],inactive
same,remaining NAD,[8],10 nM (inactive)
C#C[C@]1(OC(C)=O)CC[C@H]2[C@@H]3CCC4=CC(=O)CC[C@@H]4[C@H]3CC[C@@]21C,remaining NAD,[8],24 nM (inactive)
same,log fold change Tl+ flux,[9],-0.176 (active)
same,log fold change Tl+ flux,[10],-0.14 (active)
same,log fold change Tl+ flux,[11],-0.0421 (inactive)
